What all share (parameters): scale not given: direction of the effect not stated beside the values
In test [1] the target is Protein translocase subunit SecA (Escherichia coli (strain K12)) (UniProt P10408). Briefly: Assay to Identify E. coli SecA ATPase Inhibitors. It counts as functional. The following applies: 30 µM.
In test [2] the target is T1, Ubiquitin-activating enzyme e1, putative (Leishmania donovani (strain BPK282A1)) (UniProt E9BSI1).
T1 sequence (whole entry): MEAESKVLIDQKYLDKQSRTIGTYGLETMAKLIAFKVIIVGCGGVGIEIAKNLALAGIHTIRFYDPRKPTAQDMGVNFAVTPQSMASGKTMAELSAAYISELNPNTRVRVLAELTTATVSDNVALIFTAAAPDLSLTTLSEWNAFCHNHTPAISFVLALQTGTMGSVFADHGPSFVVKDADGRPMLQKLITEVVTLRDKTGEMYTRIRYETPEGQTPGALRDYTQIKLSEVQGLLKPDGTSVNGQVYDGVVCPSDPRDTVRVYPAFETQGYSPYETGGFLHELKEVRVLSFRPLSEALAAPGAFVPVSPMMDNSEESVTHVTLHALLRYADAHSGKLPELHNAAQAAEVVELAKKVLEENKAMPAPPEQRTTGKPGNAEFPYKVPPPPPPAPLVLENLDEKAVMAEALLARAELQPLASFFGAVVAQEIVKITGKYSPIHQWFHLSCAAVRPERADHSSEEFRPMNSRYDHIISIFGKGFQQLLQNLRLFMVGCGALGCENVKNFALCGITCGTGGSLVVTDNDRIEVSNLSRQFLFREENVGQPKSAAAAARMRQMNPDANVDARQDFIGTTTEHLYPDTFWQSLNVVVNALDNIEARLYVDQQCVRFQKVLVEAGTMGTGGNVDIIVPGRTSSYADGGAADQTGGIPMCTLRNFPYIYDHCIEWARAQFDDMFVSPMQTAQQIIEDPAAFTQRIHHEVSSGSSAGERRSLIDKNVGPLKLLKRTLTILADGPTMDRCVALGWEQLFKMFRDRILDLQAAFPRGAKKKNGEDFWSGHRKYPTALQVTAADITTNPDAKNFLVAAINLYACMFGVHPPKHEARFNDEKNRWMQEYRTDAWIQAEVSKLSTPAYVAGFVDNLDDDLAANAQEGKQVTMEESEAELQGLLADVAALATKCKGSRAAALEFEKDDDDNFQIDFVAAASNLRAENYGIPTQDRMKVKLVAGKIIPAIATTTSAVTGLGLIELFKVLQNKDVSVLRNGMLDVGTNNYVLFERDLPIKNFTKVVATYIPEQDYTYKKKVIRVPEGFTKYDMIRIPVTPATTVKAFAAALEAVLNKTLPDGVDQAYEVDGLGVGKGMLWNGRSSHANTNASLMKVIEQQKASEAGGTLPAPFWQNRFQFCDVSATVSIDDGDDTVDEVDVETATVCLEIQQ
As to the kind of experiment: Leishmania donovani Ubiquitin Activating Enzyme (LdE1). The class given is functional. The following applies: 30 µM.

Test [3] has as its target Sialic acid-binding Ig-like lectin 9 (Homo sapiens) (UniProt Q9Y336). Briefly: Hs-Siglec9 ALPHAscreen SOP 20170721. The following applies: 10 µM. In general terms: Alpha assays give light when donor and acceptor beads are brought close together.
Test [4] deals with Trypanosoma cruzi. Briefly: Trypanosoma cruzi phosphomannomutase and mannose-1-phosphate guanylyltransferase assay. The class given is functional. The following applies: 10 µM.
Test [5] concerns the target T2, Arginase-2, mitochondrial (Homo sapiens) (UniProt P78540).
T2 sequence (whole entry): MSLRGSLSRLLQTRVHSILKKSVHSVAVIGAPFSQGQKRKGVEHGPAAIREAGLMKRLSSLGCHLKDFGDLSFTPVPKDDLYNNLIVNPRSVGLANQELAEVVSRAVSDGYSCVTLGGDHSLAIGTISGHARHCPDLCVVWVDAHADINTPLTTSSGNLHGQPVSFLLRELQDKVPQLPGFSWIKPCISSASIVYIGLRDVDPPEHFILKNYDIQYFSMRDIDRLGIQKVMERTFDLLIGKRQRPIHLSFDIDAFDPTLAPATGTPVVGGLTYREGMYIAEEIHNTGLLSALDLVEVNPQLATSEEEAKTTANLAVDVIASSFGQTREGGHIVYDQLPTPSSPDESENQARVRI
As to the kind of experiment: in vitro enzyme assay to detect the production of urea directly proportional to the activity of Arginase II. Further: in the data most compounds retested in dose-response had high values. To be noted: 33.3 µM. The class given is functional.

The target in test [6] is T3, Proteasome subunit beta (Trypanosoma cruzi) (UniProt O96673).
T3 sequence (whole entry): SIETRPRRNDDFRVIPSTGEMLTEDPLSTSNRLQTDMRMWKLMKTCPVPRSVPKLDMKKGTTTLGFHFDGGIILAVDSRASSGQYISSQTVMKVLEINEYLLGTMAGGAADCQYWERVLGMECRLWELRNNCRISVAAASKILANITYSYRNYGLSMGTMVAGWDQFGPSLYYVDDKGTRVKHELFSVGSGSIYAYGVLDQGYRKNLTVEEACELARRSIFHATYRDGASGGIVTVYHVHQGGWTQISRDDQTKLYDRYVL
As to the kind of experiment: Trypanosoma cruzi proteasome chymotrypsin-like activity (TcProtChymo) assay. Further: in the data most compounds retested in dose-response had high values. The class given is functional. The following applies: 9.37 µM.

For test [7], the species on record is Homo sapiens. As to the kind of experiment: To identify inhibition of the IFN signalling (Jak-Stat) pathway via expression of an eGFP reporter gene under the control of an IFN-stimulated response element (ISRE) containing MxA promoter. The class given is functional. The following applies: 30 µM.
Test [8] deals with T4, Tyrosyl-tRNA synthetase, putative (Trypanosoma cruzi (strain CL Brener)) (UniProt Q4DSP6).
T4 sequence (whole entry): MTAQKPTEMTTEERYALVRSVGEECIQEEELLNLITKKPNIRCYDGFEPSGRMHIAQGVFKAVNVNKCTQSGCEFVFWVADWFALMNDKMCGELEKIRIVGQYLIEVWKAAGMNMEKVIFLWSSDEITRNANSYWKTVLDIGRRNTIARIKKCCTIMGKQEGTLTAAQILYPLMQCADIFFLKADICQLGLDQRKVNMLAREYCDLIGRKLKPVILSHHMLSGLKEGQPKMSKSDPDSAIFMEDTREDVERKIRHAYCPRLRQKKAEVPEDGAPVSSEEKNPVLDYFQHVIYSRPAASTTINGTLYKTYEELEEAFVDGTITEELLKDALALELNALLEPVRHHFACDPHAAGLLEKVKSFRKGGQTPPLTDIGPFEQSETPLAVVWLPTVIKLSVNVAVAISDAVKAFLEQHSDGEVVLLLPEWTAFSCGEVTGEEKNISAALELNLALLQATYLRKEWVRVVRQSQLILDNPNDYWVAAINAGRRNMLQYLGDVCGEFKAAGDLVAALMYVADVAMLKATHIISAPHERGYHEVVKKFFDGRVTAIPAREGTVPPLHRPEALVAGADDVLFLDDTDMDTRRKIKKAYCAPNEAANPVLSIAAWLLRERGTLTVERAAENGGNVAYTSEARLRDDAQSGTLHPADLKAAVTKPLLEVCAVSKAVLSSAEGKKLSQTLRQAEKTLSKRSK
As to the kind of experiment: Trypanosoma cruzi tyrosyl tRNA synthetase (TcYRS) _High Tyrosine SOP. Further: in the data most compounds retested in dose-response had high values. It counts as functional. To be noted: 30 µM.

Test [9] has as its target T4, Tyrosyl-tRNA synthetase, putative (Trypanosoma cruzi (strain CL Brener)). Briefly: Trypanosoma cruzi tyrosyl tRNA synthetase (TcYRS) SOP. The class given is functional. To be noted: 30 µM.
Test [10] addresses Chromo domain-containing protein 1 (Saccharomyces cerevisiae (strain ATCC 204508 / S288c) (Baker's yeast)) (UniProt P32657). Briefly: ScCHD-1 Enzyme Inhibition Assay. Further: in the data most compounds retested in dose-response had high values. The class given is functional. The following applies: 30 µM.

For part of these data: Potency and affinity values are given separately.

Sialic acid-binding Ig-like lectin 9 (Homo sapiens), sequence (Q9Y336 whole entry): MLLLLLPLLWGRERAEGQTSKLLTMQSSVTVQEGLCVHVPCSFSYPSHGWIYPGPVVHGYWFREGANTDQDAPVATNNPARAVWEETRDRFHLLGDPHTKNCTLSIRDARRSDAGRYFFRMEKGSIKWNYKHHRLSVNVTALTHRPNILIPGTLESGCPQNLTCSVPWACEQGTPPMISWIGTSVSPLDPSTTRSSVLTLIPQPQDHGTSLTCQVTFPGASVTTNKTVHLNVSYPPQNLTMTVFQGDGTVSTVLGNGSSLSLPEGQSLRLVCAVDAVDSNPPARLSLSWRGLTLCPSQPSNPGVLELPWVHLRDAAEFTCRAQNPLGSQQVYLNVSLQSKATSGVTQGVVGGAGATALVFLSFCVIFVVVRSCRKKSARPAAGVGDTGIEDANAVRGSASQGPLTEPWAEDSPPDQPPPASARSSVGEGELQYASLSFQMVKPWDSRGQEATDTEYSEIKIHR
Chromo domain-containing protein 1 (Saccharomyces cerevisiae (strain ATCC 204508 / S288c) (Baker's yeast)), sequence (P32657 whole entry, the tested form may be a part): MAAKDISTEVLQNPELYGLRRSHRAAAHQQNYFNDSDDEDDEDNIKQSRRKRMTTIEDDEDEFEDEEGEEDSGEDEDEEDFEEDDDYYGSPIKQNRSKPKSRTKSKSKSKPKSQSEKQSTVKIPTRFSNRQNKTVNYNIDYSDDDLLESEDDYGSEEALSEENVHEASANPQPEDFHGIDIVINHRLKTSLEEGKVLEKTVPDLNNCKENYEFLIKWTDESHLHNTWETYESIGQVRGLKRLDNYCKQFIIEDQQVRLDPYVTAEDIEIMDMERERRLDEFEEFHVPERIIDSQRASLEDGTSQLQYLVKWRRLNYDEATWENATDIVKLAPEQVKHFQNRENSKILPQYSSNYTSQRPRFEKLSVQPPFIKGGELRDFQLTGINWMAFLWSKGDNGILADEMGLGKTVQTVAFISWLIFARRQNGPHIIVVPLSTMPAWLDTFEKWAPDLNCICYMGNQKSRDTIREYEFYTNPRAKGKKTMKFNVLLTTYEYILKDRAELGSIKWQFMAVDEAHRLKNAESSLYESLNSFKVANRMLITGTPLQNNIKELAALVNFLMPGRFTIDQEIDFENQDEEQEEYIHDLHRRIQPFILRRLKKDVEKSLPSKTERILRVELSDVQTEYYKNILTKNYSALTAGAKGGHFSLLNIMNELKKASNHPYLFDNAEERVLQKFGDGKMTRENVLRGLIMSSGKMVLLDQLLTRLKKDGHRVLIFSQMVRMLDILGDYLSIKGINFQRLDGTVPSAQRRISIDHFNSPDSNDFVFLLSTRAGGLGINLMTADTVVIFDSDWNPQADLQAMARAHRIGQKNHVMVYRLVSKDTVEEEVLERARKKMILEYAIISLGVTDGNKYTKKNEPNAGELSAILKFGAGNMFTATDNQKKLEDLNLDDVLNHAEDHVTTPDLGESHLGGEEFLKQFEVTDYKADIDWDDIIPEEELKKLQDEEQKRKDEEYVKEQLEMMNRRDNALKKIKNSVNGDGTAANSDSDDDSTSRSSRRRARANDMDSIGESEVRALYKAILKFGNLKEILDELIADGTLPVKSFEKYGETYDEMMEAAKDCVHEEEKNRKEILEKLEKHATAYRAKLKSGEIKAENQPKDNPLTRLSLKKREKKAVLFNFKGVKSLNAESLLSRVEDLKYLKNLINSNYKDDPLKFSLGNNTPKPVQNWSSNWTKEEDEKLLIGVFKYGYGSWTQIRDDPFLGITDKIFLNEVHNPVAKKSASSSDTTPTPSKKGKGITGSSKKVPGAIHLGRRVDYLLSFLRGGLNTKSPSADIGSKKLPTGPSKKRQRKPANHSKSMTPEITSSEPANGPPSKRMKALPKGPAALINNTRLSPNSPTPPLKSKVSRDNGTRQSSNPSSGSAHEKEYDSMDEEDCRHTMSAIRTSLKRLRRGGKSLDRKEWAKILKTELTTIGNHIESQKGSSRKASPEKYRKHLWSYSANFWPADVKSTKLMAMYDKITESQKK
Protein translocase subunit SecA (Escherichia coli (strain K12)), sequence (P10408 whole entry): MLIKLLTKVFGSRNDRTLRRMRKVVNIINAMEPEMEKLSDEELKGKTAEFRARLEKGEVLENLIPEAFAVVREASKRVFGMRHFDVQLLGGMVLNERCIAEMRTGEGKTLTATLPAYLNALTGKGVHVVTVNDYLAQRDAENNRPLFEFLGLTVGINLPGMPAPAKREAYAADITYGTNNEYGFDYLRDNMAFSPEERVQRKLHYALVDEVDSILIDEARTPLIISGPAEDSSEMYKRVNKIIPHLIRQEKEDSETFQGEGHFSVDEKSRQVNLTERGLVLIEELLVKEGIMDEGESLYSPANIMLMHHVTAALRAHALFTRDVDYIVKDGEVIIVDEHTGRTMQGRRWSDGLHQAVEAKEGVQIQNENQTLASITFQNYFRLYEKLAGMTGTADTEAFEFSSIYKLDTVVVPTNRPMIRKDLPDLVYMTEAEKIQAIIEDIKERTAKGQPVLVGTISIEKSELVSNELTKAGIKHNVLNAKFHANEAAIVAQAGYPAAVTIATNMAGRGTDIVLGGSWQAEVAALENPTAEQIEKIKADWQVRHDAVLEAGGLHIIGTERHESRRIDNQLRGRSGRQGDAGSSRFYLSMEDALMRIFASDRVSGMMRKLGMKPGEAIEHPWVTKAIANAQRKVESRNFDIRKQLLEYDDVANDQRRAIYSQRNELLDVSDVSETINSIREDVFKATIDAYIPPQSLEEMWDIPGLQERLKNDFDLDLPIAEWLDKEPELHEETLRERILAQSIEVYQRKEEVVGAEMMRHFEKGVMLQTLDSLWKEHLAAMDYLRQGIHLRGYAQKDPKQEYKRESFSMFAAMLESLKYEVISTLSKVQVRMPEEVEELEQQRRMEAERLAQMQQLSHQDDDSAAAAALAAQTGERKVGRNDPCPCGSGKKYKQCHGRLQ

For the compound `O=C(C1CCCC1)N1CCC2(CC1)COCCN2CC1CC1`, the Percent Effect in [1] was -2.73%; in [2] it was 16.9%; in test [3], -2.04%; in test [4] it was -1.31%; in test [5], 5.02%; in test [6] it was 10%. Further, the Percent Effect in test [7] is 9.54%; in test [8], 11.6%; in [9], 15%; in [10] it was -9.88%.
`CC(C)c1noc(CCC(=O)NCC2CCS(=O)(=O)C2)n1` (stereo not given): the Percent Effect in test [1] is -2.91%; in [2], 21.3%; in test [3], 0.895%; in [4], 2.81%; in test [5], -0.444%; in [6], 12.3%. In addition, the Percent Effect was 1.69% in test [7], 1.58% in test [8], 17.9% in test [9] and -12.2% in test [10].
Consider `Cc1ccoc1-c1nnc(CN2CCCC(Cn3cncn3)C2)o1` (stereo not given), for which the Percent Effect is -4.32% in [1]; 0% in test [2]; 3.64% in [3]; 2.54% in [4]; 7.38% in test [5]; -8.45% in [6]. Moreover, the Percent Effect is 14.1% in [7], 3.35% in test [8], 1.21% in test [9] and -1.2% in [10].
Regarding `COc1cc(S(=O)(=O)N2CCc3ccc(F)cc32)cc(C(=O)O)c1OC`, the Percent Effect is -7.45% in test [1]; 10.7% in test [2]; 12.6% in [3]; -1.21% in [4]; 0% in [5]; 6.02% in [6]. The Percent Effect in test [7] was 4.5%; in test [8], -3.68%; in test [9], -5.13%; in test [10], -15.2%.
As for `CC(C)NC(=O)N1CCC2(CC(=O)N(c3cccc(C#N)c3)C2)C1` (stereo not given), the Percent Effect in test [1] was -4.66%; in test [2], -16.9%; in test [3] it was 0.438%; in [4] it was -3.6%; in test [5], -3.64%; in [6], 9.8%. The Percent Effect was -4.77% in [7], -0.526% in test [8], -35.9% in test [9] and -0.524% in [10].
Turning to `CNC(=O)c1cc(S(=O)(=O)C(C)C)cs1`, the Percent Effect in test [1] came to 0.159%; in test [2] it was 19.5%; in [3] it was 28.2%; in test [4], 3.75%; in [5] it was 3.2%; in test [6], 13.7%. The Percent Effect in [7] was -6.32%; in test [8], 6.76%; in [9] it was 20%; in test [10] it was -10.6%.
`CCc1ccc(O)c(C(=O)NC2CCN(C(=O)OC)CC2)c1`: the Percent Effect in test [1] is 0.0182%; in test [2] it was 15.4%; in test [3] it was -8.93%; in test [4], -4.79%; in test [5], 4.51%; in test [6], 5.89%. Moreover, the Percent Effect in test [7] is 36.6%; in test [8] it was 5.26%; in [9], 13.2%; in [10], -4.89%.
Regarding `CCn1ccnc1CN1CCCN(C(=O)c2cc(Cl)c[nH]2)CC1`, the Percent Effect was -1.59% in [1]; 12.8% in test [2]; 9.67% in test [3]; 7.98% in test [4]; 8.61% in test [5]; 1.79% in [6]. In addition, the Percent Effect is 10.2% in test [7], 3.35% in test [8], 22.9% in test [9] and -8.12% in test [10].
On to `O=C1COC2(CCN(C(=O)c3ccco3)CC2)CN1Cc1cccnc1`, for which the Percent Effect is -3.74% in [1]; 14.3% in test [2]; -1.08% in test [3]; -2.25% in [4]; -0.457% in test [5]; 3.86% in test [6]. Further, the Percent Effect in [7] was -5.38%; in test [8] it was 7.73%; in test [9], 15%; in [10] it was -5.67%.
For `COc1ccccc1CCN(C)C(=O)NC(C)c1nncn1C` (stereo not given), the Percent Effect in [1] was -6.85%; in [2], 10.7%; in [3], 12.9%; in test [4], -1.21%; in test [5] it was 0%; in test [6] it was 16.2%. The Percent Effect in test [7] was -2.26%; in test [8] it was 2.63%; in [9] it was 5.13%; in [10] it was -8.54%.
Consider `CCc1nccn1-c1cncc(C2CCCN2Cc2cccnc2)n1` (stereo not given), for which the Percent Effect in [1] was -0.52%; in test [2], 9.33%; in test [3] it was 4.5%; in test [4], 1.38%; in test [5], 0.443%; in [6] it was 13.3%. Further, the Percent Effect in [7] was -9.84%; in [8], 6.35%; in test [9], 20%; in test [10] it was -22.2%.
Consider `Cc1cnn(C2CCCN(C(=O)c3sccc3C#N)C2)c1` (stereo not given), for which the Percent Effect in test [1] is -7.04%; in test [2], 0%; in [3], -9.94%; in test [4] it was -1.78%; in test [5], -2.05%; in test [6], -3.33%. In addition, the Percent Effect in test [7] is 30.2%; in [8], 0.478%; in [9], 1.21%; in [10], -3.26%.
